Only some compounds are listed: those with a hit (about 3.3% of all), similar ones and a draw of the others.
FBPA Giardia inh: Giardia lamblia aldolase inhibition; actives 0.71% (n = 290,000); purified Giardia FBPA; Potency, µM (titrated, usually from 59.6 µM), for inactives: at the highest dose activity, negative = inhibition, actives largely listed as inhibitors; AID 2451; further: nearly all actives have a fitted effect of over 55% in size
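40 nM FBPA preincubated 10 min at RT with compound (up to 57.5 uM final), then substrate plus GAPDH/TPI/NAD/arsenate coupling and diaphorase/resazurin added. Fluorescence read after 20 min at RT, 525/598 nm.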
Sm TGR block: blocks Schistosoma mansoni thioredoxin glutathione reductase. Q962Y6. purified TGR, DTNB reduction, TNB absorbance 405 nm. Potency, µM (series often up to 114 µM), for inactives: at the highest dose activity change, negative = inhibition, actives largely listed as inhibitors. actives 3% (n = 360,000). AID 485364; further: nearly all actives have a fitted effect of over 60% in size
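First, TGR (20 nM dispensed) and NADPH were mixed with compound. Second, a 15 min room-temperature incubation followed. Third, further NADPH and then DTNB were added to start the reaction. Finally, TNB absorbance was monitored kinetically.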
RE007 growth inh: less growth of the S. pombe RE007 Vpr strain | S. pombe RE007 Vpr strain, BacTiter-Glo ATP luminescence, 24 h | Potency, µM (doses to about 92.2 µM), inactives show at the top dose activity change, negative = less growth, most hits filed as inhibitors | actives 0.21% (n = 360,000) | AID 651644; active means well fitted falling curve with a large enough effect; inconclusive means small, poorly fitted or top-dose-only effect; inactive means no such curve, though single readings can be large or run the other way; further: nearly all actives have a fitted effect of over 50% in size
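Fission yeast RE007 carrying one integrated HIV-1 vpr copy, seeded at OD 0.01 in PMG+AL medium with 23 nL pinned compound. Grown 24 h at 30 degrees; viability read by BacTiter-Glo luminescence after 5 min.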
TbPYK inhibitor: inhibitors of Trypanosoma brucei pyruvate kinase. Q57TT1. TbPYK enzyme, Kinase-Glo Plus ATP luminescence, 45 min. Potency, µM (series often up to 76.8 µM), for inactives: at the top dose activity, negative = inhibition, most hits filed as inhibitors. actives 0.12% (n = 410,000). AID 624173; further: nearly all actives have a fitted effect of over 50% in size
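Readout: single end-point luminescence (Kinase-Glo Plus, 10 min). Reaction conditions were TbPYK/substrate plus 130 uM ADP, 45 min at RT, pH 7.2 TEA buffer. No-enzyme wells served as controls, and data were normalized before concentration-response fitting.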
LmPK inhibitor: inhibitors of Leishmania mexicana pyruvate kinase. Q27686. purified LmPK, Kinase-Glo ATP luminescence, 1 h. Potency, µM (doses to about 57.5 µM), for the others: at the highest dose activity change, negative = inhibition, usual class: inhibitors. actives 0.37% (n = 290,000). AID 1721
Target sequence (Q27686 whole entry, looked up): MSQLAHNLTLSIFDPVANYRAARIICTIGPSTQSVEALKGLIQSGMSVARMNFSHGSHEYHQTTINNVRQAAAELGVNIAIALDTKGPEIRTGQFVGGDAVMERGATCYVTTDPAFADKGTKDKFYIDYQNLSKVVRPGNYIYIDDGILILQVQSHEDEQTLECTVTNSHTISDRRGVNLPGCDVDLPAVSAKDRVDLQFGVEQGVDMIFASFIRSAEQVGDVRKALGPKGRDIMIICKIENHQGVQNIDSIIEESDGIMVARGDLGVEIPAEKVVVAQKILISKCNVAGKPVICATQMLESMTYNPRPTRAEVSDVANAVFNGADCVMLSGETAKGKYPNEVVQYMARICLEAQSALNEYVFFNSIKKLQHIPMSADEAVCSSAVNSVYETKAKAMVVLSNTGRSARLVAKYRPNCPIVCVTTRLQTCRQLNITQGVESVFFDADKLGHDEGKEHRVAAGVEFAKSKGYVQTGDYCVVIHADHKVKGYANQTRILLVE
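0.1 nM LmPK, 0.5 mM PEP, 0.1 mM ADP; 50 mM imidazole pH 7.2, 7 mM MgCl2, 50 mM KCl; 1 h RT. Kinase-Glo luminescence readout, normalized to no-enzyme (full inhibition) and uninhibited wells.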
An asterisk follows results filed as active; u = inconclusive; x = not tested or not shown; [ ] = remark or other dose. Unless noted, the call rests on the fitted dose curve; in most records, active means well fitted curve in the direction sought with a large enough effect; inconclusive means small, poorly fitted or top-dose-only effect, or another doubt; inactive means no such curve, though single readings can be large; an effect the other way counts as inactive or inconclusive. On the % scale 0 is the no-effect control and ±100 the full control effect; potency means the concentration at half of the fitted maximal effect.

SMILES	FBPA Giardia inh	Sm TGR block	RE007 growth inh	TbPYK inhibitor	LmPK inhibitor
CCOC(=O)C1CCCN(c2c(N3CCOCC3)c(=O)c2=O)C1 (stereo unspecified)	3%	3%	0%	1%	9%
CCOc1ccccc1N1C(=O)NC(=O)/C(=C/c2ccc3c4c(cccc24)CC3)C1=O	-22%	32µM*	-16%	u	3%
Cc1cc(-c2cc(-c3ccc(Cl)cc3)nc(N)c2C#N)co1	u	3.2µM*	45µM*	u	-3%
CCCOC1(NC(=O)c2ccccc2)C(C)=CC(=O)C=C1C	-5%	22µM*	5%	-11%	-5%
COC(=O)C1=C(C)N(Cc2ccccc2)C(=S)N[C@H]1c1ccc(Br)cc1	26%	13%	-5%	-1%	-10%
COC(=O)C(CC(=O)c1ccc(C)cc1)n1cccn1 (stereo unspecified)	-5%	u	-12%	2%	-5%
CC(C)Oc1ccc(Cc2cnc(=S)[nH]c2N)cc1	-14%	71µM*	0%	-9%	1%
COc1cc(OC)c(OC)cc1CN1CCCC(C(=O)c2ccc3c(c2)OCO3)C1 (stereo unspecified)	3%	2%	-14%	3%	1%
CS(=O)(=O)c1ncc(Cl)c(C(=O)Nc2ccc3ccccc3c2)n1	4%	x	-1%	-8%	4%
CCCn1c(/C=C/c2ccccc2)nc2ccccc21	-19%	-116%	-12%	-9%	u
Cc1cc(C(=O)CSc2nnnn2C)c(C)n1-c1ccc2c(c1)OCCO2	u	35µM*	2%	7%	5%
Cc1cc(O)c(C(c2ccc(F)cc2)N2CCN(c3ccccc3)CC2)c(=O)n1Cc1ccco1 (stereo unspecified)	x	10µM*	x	-9%	x
COc1ccc(C2CC(=O)N(CC(=O)NCC3CCCO3)c3ccccc3S2)cc1 (stereo unspecified)	4%	-10%	18%	4%	6%
CCCn1c(=O)c2ccccc2n2c(=S)[nH]nc12	u	-21%	3%	-42%	-6%
COc1ccc(C(CC(=O)NC(C)(C)C)n2cccc2)cc1 (stereo unspecified)	4%	-24%	2%	1%	9%
CSc1nc(O)c(C(c2ccc(C)cc2)c2c(O)nc(SC)[nH]c2=O)c(=O)[nH]1	-9%	45µM*	-8%	-9%	-1%
CC1(N2CCOCC2)CC2(O)C(=[N+]1[O-])CCc1c2no[n+]1[O-] (stereo unspecified)	u	32µM*	5%	-9%	0%
Cc1ccc2[nH]c3c(c2c1)CN(C(=O)CN1CCSCC1)CC3	-15%	25%	x	x	2%
Cc1occc1C(=O)NCCc1ccc(Cl)cc1	-1%	22µM*	-11%	-2%	-4%
CCOC(=O)c1oc2ccccc2c1NC(=O)CCl	3%	5.6µM*	-11%	-1%	-4%
O=C(NC(=S)NCc1ccccc1)c1cccnc1	-6%	-7%	-18%	-1%	-13%
Cc1ccc(C(=O)NCCN2C3=NC[C@H](C)N3C[C@H]2Cc2ccc(O)cc2)cc1Br	0%	-5%	-6%	-3%	4%
CS(=O)(=O)c1ccc2nc(NC(=O)c3cccs3)sc2c1	5%	0%	u	-26%	16µM*
CCn1cc(/C=N/NC(=O)c2ccc(C#N)cc2F)c2ccccc21	16µM*	-2%	-8%	2%	3%
O=C(c1ccco1)C(O)c1ccco1 (stereo unspecified)	-4%	20µM*	x	3%	1%
SMILES	FBPA Giardia inh	Sm TGR block	RE007 growth inh	TbPYK inhibitor	LmPK inhibitor
O=C(CCC(=O)N1CCN(c2ccc(O)cc2)CC1)c1cccs1	-24%	56µM*	-5%	-21%	-15%
O=C1C=C(Nc2ccccc2C(=O)O)c2ccccc2C1=O	1.6µM*	u	-26%	-16%	-29%
O=S(=O)(c1ccccc1)c1nc(-c2ccco2)oc1NCc1ccco1	-5%	35µM*	14%	-6%	5%
Cc1ccc(CCC(=O)Nc2ccc(S(N)(=O)=O)cc2)o1	-19%	14µM*	4%	-26%	-7%
O=C(Cc1cccs1)NCc1ccccc1F	3%	-13%	21%	-6%	1%
Cc1ccc(N2C(=O)CC(Sc3ccccc3C(=O)O)C2=O)cc1C (stereo unspecified)	13%	4µM*	14µM*	1%	-2%
OCCC1CN(Cc2nc3c(s2)CCCC3)CCN1Cc1ccccc1 (stereo unspecified)	-4%	35µM*	0%	8%	-2%
COc1ccc(-c2ccc(S(=O)(=O)N3CCOCC3)cc2)cc1	6%	-21%	2%	1%	3%
Cc1ccc(-c2ccc(NC(=O)C3C4C=CC(C4)C3C(=O)O)cc2)o1 (stereo unspecified)	0%	45µM*	u	0%	-5%
CCOC(=O)c1cc2c(=O)n3ccccc3nc2n(Cc2ccco2)c1=NC(=O)c1ccc(OC)cc1	-4%	u	-1%	-11%	4%
COc1ccc(C(=O)c2cc3ccc(O)cc3oc2=O)cc1	20%	5%	2%	-34%	-20%
CN(C)c1ccc(C(=O)/C=C/c2ccco2)cc1	-11%	45µM*	-18%	-17%	-22%
CC(=O)Nc1cc2c(cc1NC(=O)Cn1nc(-c3ccccc3F)ccc1=O)OCCO2	2%	45µM*	-1%	7%	2%
COc1ccc(-c2csc(C(NC(C)=O)c3cccc(F)c3)n2)cn1 (stereo unspecified)	x	x	8%[18.4 µM]	1%	x
COc1ccccc1CNC(=O)CCS(=O)(=O)c1cccs1	3%	35µM*	-6%	-3%	-4%
COC(=O)c1ccccc1NC(=O)CCCCCn1nnc2ccccc2c1=O	17%	13%	29%	-1%	-1%
CCOc1ccc(C(=O)C(CCC(CN(C)C)C(=O)c2ccc(OCC)cc2)CN(C)C)cc1 (stereo unspecified)	-11%	16µM*	29%	0%	4%
Cc1ccc(C(C)CCN2CCC(n3nccc3NC(=O)c3ccccc3)CC2)o1 (stereo unspecified)	-1%	35µM*	-11%	-18%	-6%
COC(=O)c1cc(NC(=O)c2nn(C)c3c2COc2ccccc2-3)cc(C(=O)OC)c1	x	2%	x	-5%	x
CCN(CC(=O)Nc1ccc(Br)cc1)CC(=O)Nc1cc(C)on1	x	50µM*	-13%	-7%	x
COc1cccc(N2CCN(C(=O)c3cc4c(=O)n(Cc5ccco5)ccc4nc3C)CC2)c1	x	10µM*	x	-9%	x
Cc1ccc2cc3cc(C(=O)N4CCN(Cc5ccccc5)CC4)sc3nc2c1	7%	-27%	-12%	1%	-2%
O=C(NCCCn1ccnc1)c1sc2cccc(F)c2c1Cl	3%	-4%	-3%	-20%	3%
COc1cccc(-c2nnc(-c3ccco3)o2)c1	3%	-9%	-22%	-26%	u
C/C(=N\O)C1(C)N(O)C(C)(C)C(c2ccc(F)cc2)=[N+]1[O-] (stereo unspecified)	1%	1%	-7%	6%	-3%

Screening results deposited in PubChem by National Center for Advancing Translational Sciences (NCATS).
